This is an account of results in PubChem BioAssay (Tox21).

Structures are written as SMILES. Values joined by “and” are separate entries in the source; they are usually repeats but may differ in a detail not shown here. Identical values can stand only once. Records with an inconclusive call do not appear. A number with no mark means an inactive call. Active and inactive are the calls of the source. Calls come from the whole dose curve; as a rule, active = well fitted inhibition curve with a large enough effect in the repeat runs; inconclusive = weak or mixed curves; inactive = no such curve, though single readings can be large or run the other way.
% is set by controls: 0 for no effect and ±100 for the full control effect; potency is the fitted concentration of half-maximal effect.

The target of this assay is Cytochrome P450 2C9 (Homo sapiens) (UniProt P11712). Briefly: Cytochrome P450 Family 2 Subfamily C Member 9 (CYP2C9) small molecule antagonists: luciferase reporter qHTS assay (AID 1671198). Note: nearly all actives have a fitted effect of over 50% in size. As to conditions: P450-Glo CYP2C9 enzyme assay, luciferin luminescence; series mostly up to 115 µM; activity change, negative = inhibition: at the top concentration. The text has this: U.S. Tox21 Program National Center for Advancing Translational Sciences [NCATS] U.S. Environmental Protection Agency [EPA] National Institutes of Environmental Health Sciences [NIEHS] National Toxicology Program [NTP] U.S. Food and Drug Administration [FDA] Tox21 Assay Overview: Cytochrome P450 (CYP) enzymes are membrane-bound hemeproteins that play a key role in metabolism of drugs and xenobiotics. Evaluation of the effect of chemicals on CYP isozymes is useful to minimize the adverse drug reactions and toxicities in drug development process. Tox21 chemicals were tested for their effect on CYP enzyme activities by using P450-Glo (TM) screening systems (Promega Corporation, Madison, WI). These systems provide a luminescent method containing proluciferin substrates and are converted to luciferin products by CYP isozymes. The luciferin products formed are detected with a luciferin detection reagent, and the amount of light produced is proportional to CYP activity. P450-Glo (TM) CYP2C9 screening system (Catalog. No. V9790) was used to detect the compounds that interfere in CYP2C9 activity.
Cytochrome P450 2C9 (Homo sapiens), sequence (P11712 whole entry, looked up): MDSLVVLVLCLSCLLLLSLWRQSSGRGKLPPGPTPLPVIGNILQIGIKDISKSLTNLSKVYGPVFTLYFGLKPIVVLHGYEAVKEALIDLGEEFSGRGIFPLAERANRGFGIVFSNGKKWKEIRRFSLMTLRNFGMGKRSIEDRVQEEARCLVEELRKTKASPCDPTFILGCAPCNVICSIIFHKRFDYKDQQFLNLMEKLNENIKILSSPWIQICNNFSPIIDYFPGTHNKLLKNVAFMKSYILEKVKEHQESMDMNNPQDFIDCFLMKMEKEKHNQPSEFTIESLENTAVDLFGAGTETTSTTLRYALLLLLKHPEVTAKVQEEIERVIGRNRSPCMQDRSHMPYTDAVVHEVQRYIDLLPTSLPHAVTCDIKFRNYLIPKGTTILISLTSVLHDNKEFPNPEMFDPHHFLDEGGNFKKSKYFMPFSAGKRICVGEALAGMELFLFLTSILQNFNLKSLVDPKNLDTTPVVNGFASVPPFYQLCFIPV
Tox21 Assay Protocol Summary: Two ul of enzyme-substrate mix was dispensed into medium binding white/solid 1536-well plates (Greiner Bio-One North America Inc., Monroe, NC) using a BioRaptr Flying Reagent Dispenser (FRD, Beckman Coulter, Brea, CA). […] The assay plates were incubated at room temperature for 10 min. Then 2 ul of NADPH regeneration solution was added to each well of the assay plates using an FRD and incubated at 37C for 1 h. The reaction was stopped by adding 4 ul of detection reagent using an FRD and after 20 min incubation at room temperature the luminescence signal was measured using a ViewLux plate reader (Perkin Elmer, Shelton, CT). Data were expressed as relative luminescence units.
On to `N#C/C=C/c1ccccc1`, for which the “activity change, negative = inhibition” value was -4.43%.

Consider `CCC[CH2][Sn]([CH2]CCC)([CH2]CCC)[O]C(=O)c1ccccc1`, for which the Potency was 12.6 µM (active). On the same count and under the same terms, the figure for `CC(=O)/C=C/c1ccc2c(c1)OCO2` is 8.01 µM (active). With `CN(CCCC(O)c1cccnc1)N=O` (stereo not given), the “activity change, negative = inhibition” value is 0.347%. Same read-out and setting: the value for `C=CCOC(N)=O` was -4.84%. Still for that read-out and setting: the figure for `C1CCC2CCCCC2C1` (stereo not given) is -3.32%.

As for `C[C@]12Cc3nonc3C[C@@H]1CC[C@@H]1[C@@H]2CC[C@@]2(C)[C@H]1CC[C@]2(C)O`, the Potency is 24.5 µM (active).

For `COC(=O)N(C(=O)N1COC2(C(=O)OC)Cc3cc(Cl)ccc3C2=N1)c1ccc(OC(F)(F)F)cc1` (stereo not given), the Potency was 4.9 µM (active). Turning to `CC(C)(C)c1cc([N+](=O)[O-])cc(C(C)(C)C)c1O`, the Potency was 12.6 µM (active).

Turning to `COP(N)(=S)OC`, the “activity change, negative = inhibition” value is -19.8%. Take `CC1(C)[C@H](C(=O)O[C@H](C#N)c2cccc(Oc3ccccc3)c2)[C@@H]1/C=C(\Cl)C(F)(F)F`: the Potency is 8.28 µM (active) and 7.96 µM (active).

With `CC(C)CCCCCOC(=O)c1ccccc1C(=O)OCCCCCC(C)C`, the Potency is 12.5 µM (active). Take `N#CNC#N`: the “activity change, negative = inhibition” value was 3.8%.

`CC(C)N1C(=O)N(c2ccccc2)CSC1=NC(C)(C)C`: the Potency is 6.33 µM (active). `O=c1ssc(Cl)c1Cl`: the Potency was 39.9 µM (active). Regarding `Cc1ccc(CCl)cc1`, the “activity change, negative = inhibition” value is -10.7%.

For the molecule `Brc1c(Br)c(Br)c(Oc2c(Br)c(Br)c(Br)c(Br)c2Br)c(Br)c1Br`, the activity change, negative = inhibition is -7.81% [at 23.6 µM].

On to `CCOP(=S)(OCC)OC(Cl)C(Cl)(Cl)Cl` (stereo not given), for which the Potency was 3.99 µM (active). On the same count and under the same terms, the figure for `ClC1=C(Cl)C2(Cl)C3C(Cl)C=CC3C1(Cl)C2(Cl)Cl` (stereo not given) is 35.6 µM (active).

In the case of `CC1(C)C(/C=C(\Cl)C(F)(F)F)C1C(=O)OC(C#N)c1cccc(Oc2ccccc2)c1` (stereo not given), the Potency was 8.09 µM (active).

Turning to `ClC(Cl)=C(c1ccc(Cl)cc1)c1ccc(Cl)cc1`, the Potency is 14.5 µM (active) and 12.6 µM (active). On the same count and under the same terms, the figure for `COc1ccc(N)cc1N` is 41.2 µM (active) and 24.2 µM (active).

Turning to `CN(CCCC(=O)c1cccnc1)N=O`, the “activity change, negative = inhibition” value is -11.4%.

For the molecule `Cc1ccc(C(=O)Cl)cc1`, the “activity change, negative = inhibition” value was -6.04%. On the same count and under the same terms, the value for `FC(Cl)(Cl)Cl` was -5.64%. On to `O=[N+]([O-])c1cc(C(F)(F)F)c(Cl)c([N+](=O)[O-])c1Cl`, for which the Potency is 12.6 µM (active).

Take `COP(=O)(CCC(=O)NCO)OC`: the “activity change, negative = inhibition” value is -0.158%. On the same count and under the same terms, the figure for `CC(C)C(=O)Cl` is -4.63%. Consider `CC(=O)C(Cl)(Cl)Cl`, for which the Potency was 15.3 µM (active).

In the case of `CCCN(CCC)CCc1c[nH]c2ccccc12`, the “activity change, negative = inhibition” value is -16.5%.

For the molecule `COc1cc(N)c(Cl)cc1C(=O)NC1CN2CCC1CC2` (stereo not given), the “activity change, negative = inhibition” value was 23.9% [at 53 µM]. Regarding `Oc1ccc(C2(c3ccc(O)cc3)c3ccccc3-c3ccccc32)cc1`, the Potency was 20 µM (active). `BrC(Br)C(Br)(Br)Br`: the Potency is 31.9 µM (active). The same measure, in the same setting: the figure for `Nc1c(Oc2ccccc2)cc(O)c2c1C(=O)c1ccccc1C2=O` is 17.4 µM (active). In the case of `O=[N+]([O-])c1ccc2ccc3cccc4ccc1c2c34`, the “activity change, negative = inhibition” value is 4.84%. On to `Oc1ccc(C(c2ccc(O)cc2)(C(F)(F)F)C(F)(F)F)cc1`, for which the Potency is 3.16 µM (active) and 2 µM (active). Take `CCC(C)(C)C(=O)OC1=C(c2ccc(Cl)cc2Cl)C(=O)OC12CCCCC2`: the Potency was 31.7 µM (active). In the case of `O=[N+]([O-])c1ccc(Oc2ccc(C(F)(F)F)cc2[N+](=O)[O-])cc1`, the Potency was 25.2 µM (active). On to `CCN`, for which the “activity change, negative = inhibition” value was -0.92%.

Turning to `O=[N+]([O-])c1c2ccccc2cc2ccccc12`, the Potency was 11.1 µM (active).
